Reference: PubChem BioAssay AID624483 (NMMLSC, 2012)
About 11,000 (3.1%) of roughly 360,000 compounds were called active. Roughly 2% stayed inconclusive and do not appear here. This is one part of a sample in which actives are shown more often than they occur. No stated cut-off is given here; in the data, active means fluorescence intensity above about 16000; inconclusive means no clear call, values can overlap the other calls; inactive means below that.

Experiment: compound fluorescence in toxin protease inhibitor counterscreen, primary screen, artefact control for toxin protease inhibitor project, biochemical, multiplex microsphere, HTS (AID 624483)
Conditions: compound autofluorescence counterscreen, microsphere flow cytometry; stronger effect = higher value
For `CC(=O)Nc1cccc(-c2cc(NC(C)=O)c3ncc(-c4ccccc4)n3c2)c1`, the fluorescence intensity was 3750 (inactive).
In the case of `O=C(NCc1ccco1)c1cccc(-c2ccc3nncn3c2)c1`, the fluorescence intensity is reported as 3920 (inactive).
With `O=C(CN1CCOCC1)N/N=C/c1ccc(-c2ccc(Br)cc2)o1` the fluorescence intensity was 6290 (inactive).
In the case of `CCOC1=C2CN(S(=O)(=O)c3ccc(C)cc3)[C@H](c3cccs3)C[C@H]2[C@H]2C(=O)N(c3ccccc3)C(=O)[C@H]2C1`, the fluorescence intensity is reported as 6240 (inactive).
In the case of `CCOC(=O)CC1=C(C(=O)OCC)C2(C(=O)N1)C(C(=O)OC)=C(N)Oc1ccccc12` (stereo not drawn), the fluorescence intensity is reported as 4280 (inactive).
In the case of `COC(=O)c1cnn2c(C(F)(F)F)cc(-c3ccco3)nc12`, the fluorescence intensity is reported as 4440 (inactive).
In the case of `C=CCn1c(COc2ccccc2F)nnc1SCC(=O)N1CC(=O)Nc2ccccc21`, the fluorescence intensity is reported as 19900 (active).
In the case of `Cc1noc(C)c1COc1cccc(C(=O)Nc2cccnc2)c1`, the fluorescence intensity is reported as 4200 (inactive).
In the case of `CC(=O)NC(c1cccc(F)c1)c1nc(-c2cccc(F)c2)cs1` (stereo not drawn), the fluorescence intensity is reported as 2910 (inactive).
With `COCCN1C(=O)N(c2ccc(Cl)cc2)C(=O)C1CC(=O)Nc1cc(OC)cc(OC)c1` (stereo not drawn) the fluorescence intensity was 3750 (inactive).
With `COc1ccc(NC(=O)C2Cc3c(-c4cccc(NC(C)=O)c4)ccnc3O2)cc1OC` (stereo not drawn) the fluorescence intensity was 3970 (inactive).
With `COC(=O)c1ccc(C(=O)OC)c(NC(=S)N2CCCCC2)c1` the fluorescence intensity was 5240 (inactive).
For `COc1ccc(-c2ccc(C(=O)NCCN3CCOCC3)c3occc23)c(C)c1`, the fluorescence intensity was 3620 (inactive).
With `CN1C(=O)C2(OCCCO2)c2cc(Cl)ccc21` the fluorescence intensity was 3420 (inactive).
With `Cc1sc(NC(=S)NC(=O)c2cccs2)nc1-c1ccc(CC(C)C)cc1` the fluorescence intensity was 19900 (active).
With `CC(C)(C)c1ccc(S(=O)(=O)NC(=O)C2(C)CCN2C(=O)CC2CC2)cc1` (stereo not drawn) the fluorescence intensity was 4180 (inactive).
For `Cc1cc(C)n(-c2c(F)c(F)c(COC(=O)c3ccccc3)c(F)c2F)n1`, the fluorescence intensity was 3060 (inactive).
For `O=C(NCc1ccc(F)cc1)c1cc(C2CCCCN2C(=O)c2cccs2)on1` (stereo not drawn), the fluorescence intensity was 3580 (inactive).
In the case of `CCCC(=O)N1CCC1(C)C(=O)NCc1ccc(C(C)C)cc1` (stereo not drawn), the fluorescence intensity is reported as 3880 (inactive).
With `c1ccc(Cc2c(-c3ccco3)nc3c4ccccc4ccn23)cc1` the fluorescence intensity was 4810 (inactive).
With `CCN(CC)S(=O)(=O)c1cc(C(=O)Nc2ccccn2)ccc1C` the fluorescence intensity was 24700 (active).
For `O=C(O)c1ccc(N/N=C/c2cn(-c3ccccc3)nc2-c2cccs2)cc1`, the fluorescence intensity was 3970 (inactive).
In the case of `O=C(c1cccc(Br)c1)N1CCN(C2=NS(=O)(=O)c3ccccc32)CC1`, the fluorescence intensity is reported as 5480 (inactive).
With `C#CCSc1nnc(-c2sc3ccccc3c2Cl)o1` the fluorescence intensity was 19600 (active).
With `CCN(CC)C(=O)C1CCCN(Cc2cccc(Cl)c2)C1` (stereo not drawn) the fluorescence intensity was 2940 (inactive).
In the case of `c1ccc2c(NC3C4CC5CC(C4)CC3C5)nc(N3CCOCC3)nc2c1` (stereo not drawn), the fluorescence intensity is reported as 4640 (inactive).
With `O=C(OCc1cn(-c2ccc(Cl)c(Cl)c2)nn1)c1ccccc1Cl` the fluorescence intensity was 23100 (active).
For `CCOc1ccc(/C=C(/C#N)c2nnc(N3CCOCC3)n2-c2ccccc2)cc1OC`, the fluorescence intensity was 3950 (inactive).
With `COc1cccc(C(NC(C)=O)c2nc(-c3cnc4ccccc4c3)cs2)c1` (stereo not drawn) the fluorescence intensity was 3770 (inactive).
For `CC1=C(C(=O)N(C(C)C)C(C)C)CC(CC(=O)NCC2CCCCC2)C(=O)N1Cc1ccccc1` (stereo not drawn), the fluorescence intensity was 5490 (inactive).
For `CC(C)CNS(=O)(=O)c1ccc(OCC(=O)Nc2ccc3c(c2)OCO3)c(Cl)c1`, the fluorescence intensity was 16300 (active).
For `OCCNCCCCOc1ccccc1F`, the fluorescence intensity was 23000 (active).
For `CCOC(=O)c1ccn(S(=O)(=O)c2ccc(C)cc2)c1-c1ccccc1`, the fluorescence intensity was 5920 (inactive).
In the case of `Cc1ccc(CNC(=O)C2CCN(S(=O)(=O)c3ccc4nc5c(c(C(=O)O)c4c3)CC(C)CC5)CC2)cc1` (stereo not drawn), the fluorescence intensity is reported as 5690 (inactive).
In the case of `COc1ccc(/C=C2/CCCc3ccccc3C2=O)cc1`, the fluorescence intensity is reported as 3030 (inactive).
With `O=C(NCCCN1CCCCCC1)c1ccc(N2CCCC2=O)cc1` the fluorescence intensity was 3260 (inactive).
For `COc1ccc(/C=C/C(=O)c2c(O)cc(OC)cc2OC)cc1`, the fluorescence intensity was 5700 (inactive).
In the case of `CCCCN(C=O)c1c(CC)nc2c(OCCC3CCCCC3)cccn12`, the fluorescence intensity is reported as 3460 (inactive).
In the case of `CN(CC(O)COc1ccc(S(=O)(=O)N2CCOCC2)cc1Cl)C1CCCCC1` (stereo not drawn), the fluorescence intensity is reported as 4510 (inactive).
In the case of `c1nnc2c3c4c(sc3ncn12)CCC4`, the fluorescence intensity is reported as 23300 (active).
With `CCOC(=O)c1ccc(NC(=O)c2ccc(NC(=O)C3CCCO3)cc2)cc1` (stereo not drawn) the fluorescence intensity was 3420 (inactive).
With `COc1cc(/C=C(/NC(=O)c2ccccc2)C(=O)Nc2cccc(O)c2)c([N+](=O)[O-])cc1OC` the fluorescence intensity was 11300 (inactive).
For `O=C(Nc1ccccc1)c1ccc2nsnc2c1`, the fluorescence intensity was 16300 (active).
For `CC(=O)c1nn(-c2ccccc2)c(=Nc2ccccc2)cc1C`, the fluorescence intensity was 4100 (inactive).
In the case of `Cc1cc(NC(=O)[C@H](C)NC(=O)c2ccco2)ccc1Br`, the fluorescence intensity is reported as 3700 (inactive).
In the case of `CSc1nsc(SCC(=O)Nc2cc(C(=O)O)ccc2C)n1`, the fluorescence intensity is reported as 4170 (inactive).
With `CCCC1NC(=O)NC(C)=C1C(=O)OCC` (stereo not drawn) the fluorescence intensity was 20200 (active).
In the case of `O=C(Cc1ccc(Cl)cc1)NCc1nc(-c2ccccc2)no1`, the fluorescence intensity is reported as 3500 (inactive).
In the case of `Cc1ccc(NC(=O)C(C)Sc2nnc(C3CC3)n2C2CC2)cc1S(=O)(=O)N1CCOCC1` (stereo not drawn), the fluorescence intensity is reported as 3820 (inactive).
For `CCn1ncc(C2=NOC(C(=O)Nc3ccccc3C(=O)OC)C2)c1C` (stereo not drawn), the fluorescence intensity was 21900 (active).
In the case of `Nc1c(C(=O)OCC(=O)Nc2ccc(OC(F)F)cc2)[nH]c(=O)[nH]c1=O`, the fluorescence intensity is reported as 3380 (inactive).
In the case of `COCCOCCn1cnc2ccccc21`, the fluorescence intensity is reported as 9770 (inactive).
In the case of `CN(C)c1ccnc(Oc2ccc(F)cc2)c1C#N`, the fluorescence intensity is reported as 8110 (inactive).
With `CSCCC(NS(=O)(=O)c1ccc2c(c1)oc(=O)n2C)C(=O)NCc1ccccc1` (stereo not drawn) the fluorescence intensity was 4490 (inactive).
With `Nc1c(N(Cc2ccco2)C(=O)c2cccc(F)c2)c(=O)[nH]c(=O)n1Cc1ccccc1` the fluorescence intensity was 6060 (inactive).
For `C[C@@H]1NC(=O)[C@@]2(C)[C@@H](c3ccccc3)[C@H]3COc4ccccc4[C@@H]3N2C1=O`, the fluorescence intensity was 3420 (inactive).
With `COc1ccc(CN2CCN(Cc3ccc(OC)c(OC)c3OC)CC2)cc1` the fluorescence intensity was 3740 (inactive).
In the case of `COc1ccc([N+](=O)[O-])cc1N(CC(O)CN(CC(C)C)CC(C)C)S(=O)(=O)c1ccc(C)cc1` (stereo not drawn), the fluorescence intensity is reported as 3790 (inactive).
